Measured values taken from the supplement of paper PMC10681739.
Whole data set: some 4,100 sequences, median “arbitrary fluorescence units” near 780, cut for the highest 2% near 22,000. This excerpt belongs to a sample that is enriched for the highest values.

The sequences below were run against T1, ETS1 (UniProt P14921) (assay: ETS1 binding intensity (PBM fluorescence), ETS1 alone (arbitrary fluorescence units); higher = stronger binding). Conditions: ETS1 concentration 1 nM; RUNX1 concentration 0 nM.
T1 sequence: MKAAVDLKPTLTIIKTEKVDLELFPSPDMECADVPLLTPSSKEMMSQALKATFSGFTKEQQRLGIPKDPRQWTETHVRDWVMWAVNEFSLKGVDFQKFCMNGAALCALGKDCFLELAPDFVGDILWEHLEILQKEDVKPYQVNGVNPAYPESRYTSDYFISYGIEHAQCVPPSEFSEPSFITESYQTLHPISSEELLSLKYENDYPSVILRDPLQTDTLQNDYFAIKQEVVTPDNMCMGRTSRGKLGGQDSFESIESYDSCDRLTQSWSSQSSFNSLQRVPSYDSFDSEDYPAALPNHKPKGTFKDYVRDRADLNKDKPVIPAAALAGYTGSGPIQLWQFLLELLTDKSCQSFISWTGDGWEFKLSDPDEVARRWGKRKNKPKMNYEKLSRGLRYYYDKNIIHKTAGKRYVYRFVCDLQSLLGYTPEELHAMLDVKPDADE
In short: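 Full-length recombinant human ETS1 (1 nM, no RUNX1) was incubated, per standard PBM protocols, on double-stranded Agilent 4 × 180k arrays of 36-bp genomic probes whose RUNX1 partner site was mutated. Bound ETS1 was detected with anti-ETS1 antibody (Cell Signaling Technology 14069) and Alexa488-conjugated secondary antibody, then scanned on a GenePix 4400A. Binding level is spot fluorescence intensity, summarised over replicate spots (four printed per sequence) and not normalised.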
With CTCGGCCAACGCGTGCTCCACTCGGAAGTGGTGCCG the ETS1 binding intensity was 457. With CGGGAATCCACGGAATTTACTGCCGGAAGTTCGGCG the ETS1 binding intensity was 2700. TTGCTCCCGGAAGCCCCGCCCGTCCGTGGCTCCTGA gave an ETS1 binding intensity of 1350. In the case of GCCACACTTCCGGCGGGGCTGCGACTGCAGAGGGGC, the ETS1 binding intensity is reported as 38700. CTCCATTATTCCGGCCAGGTGCCCTTCTGGGATAAG showed an ETS1 binding intensity of 670. With CAGCTGCAGGCCTGGGTGTACGGAGCCCGGAACAGG the ETS1 binding intensity was 567. ACCCACTTCCTGTTAGAGCATCTTTGCAACCCCAGG showed an ETS1 binding intensity of 30200. ACTTGACTTCCTGTGGGGTGTCTGGTGTCTGCACTT was tested, and the ETS1 binding intensity was 11700. ACTCACTTCCGTTTAGCTTATCAACTACCAAGAGAC was tested, and the ETS1 binding intensity was 35500. Sequence TGCCGCCTGCAGCACCCTCCCCATTTCCTGGCTGTA has an ETS1 binding intensity of 1190. Work on CTCTGCTTCCTGTCTTTGAATGCCTCTGTGATTTTC yielded an ETS1 binding intensity of 13400. With CCTGAGCGCCCGGAAGGAAGGCTGGGGTAGGTTGTC the ETS1 binding intensity was 756. Work on GGACCGGAAGTTAAGGCGTTCGCGGCGTGTGATAAG yielded an ETS1 binding intensity of 22900. GGCAGGAAAGAGCTGATGCATTTCAACAGCAGCCTG was tested, and the ETS1 binding intensity was 477. GCGAGCACTTCCGGTGTGTGAGCCTGCTGTTGCTAC was tested, and the ETS1 binding intensity was 32800. In the case of ACTTGGCAGTTCCGGGTCCGCGCCCCAGCGCGCCAC, the ETS1 binding intensity is reported as 2630. CTAGCTGTGGACAGGAAACGAGTGGATTTTGTGATC was tested, and the ETS1 binding intensity was 3740. For TCGGGCTGCCGAAGAGCAGCTATTTCCTGTCTGCAC, the ETS1 binding intensity was 5010. CCTGCTGCTGTCAGCCCTGTCTCTTCCTGTTTCTGC showed an ETS1 binding intensity of 1030. AGTAACCAGCAGGCTGTGCCGGCAGGATGTTGTCTT showed an ETS1 binding intensity of 469. For TTGCGCCGGACGCCACTTTCGGTCCCCGTGGACACG, the ETS1 binding intensity was 602. Sequence CGTTTCCTGTCTGGGACTGCGCCCACGCGATCACGT has an ETS1 binding intensity of 38800. TGACATTTCCGGCCCCACCTCGGCCTGCAGCGCCGC showed an ETS1 binding intensity of 40200. Sequence TCCCTCCTCCGCTCAGACCCACTTCCTGTCTGCTTC has an ETS1 binding intensity of 8330. For ATGAGCTATTTCCTGCCTTGTTGTCAGAGCCAGACT, the ETS1 binding intensity was 23500. In the case of CTTACGGCCTCGCGCCATGGGCAGTATCCGCCGCCA, the ETS1 binding intensity is reported as 328. CAGGACCCCTGTACTCCGGGTGAAGCGGAAGCGCAG was tested, and the ETS1 binding intensity was 667. For TTGTGGACGCGGATTTGGGGGCGGGTATCCGGGCCT, the ETS1 binding intensity was 564. CTTAGCACTTGTAGTCAGCCTGCTTCCGGCTGTGGC showed an ETS1 binding intensity of 2100. Work on GGCTGCGCCGGCTGGGGTGTTCCTCCGACTTCCGGA yielded an ETS1 binding intensity of 1590. For AAATGAGCGGAGGTTGAGCCCTACTTCCGGTGGTGC, the ETS1 binding intensity was 14100. TTCTCTGGGGACAATTAGGGTTTCTGGGTTTCCTGA gave an ETS1 binding intensity of 457. TCTTGTTTCTTCCGTTACCGGAGCGCGGCCACGTGA gave an ETS1 binding intensity of 2590. Work on GCCGCCGTAGATTCGACACAAAACCCGGAAGGACCC yielded an ETS1 binding intensity of 530. For ACAAAAAAATCACACACCCAACGGAAACCATAGAGA, the ETS1 binding intensity was 669. Work on GAGCTGCAAGTCACAAAGACCGGAAGTGCGCGTACG yielded an ETS1 binding intensity of 26000. Work on TGCGCCAGCGGGAGGGAGCAGTTCCGGGTACGGTGC yielded an ETS1 binding intensity of 563. Work on CTGTCTGCTTCCCGTGGCCAGCCCTGATCGCGGCCC yielded an ETS1 binding intensity of 953. Sequence GATGACTTCCTCAGTTCAGGGCTATGTACGGGGGAG has an ETS1 binding intensity of 4670. TGTCTCATTTCCTGTAGGTAACAGGCACCAAAATAG was tested, and the ETS1 binding intensity was 26500. GGCCTACGGGAGGGCCCGCCTTGGCTGCTTCCGCAG showed an ETS1 binding intensity of 310. Work on TAGGTTTGGGGTAGAAGCTGCAGGAACTTCCTGTCC yielded an ETS1 binding intensity of 1710. Sequence TGCTCCACTCGGAAGTGGTGCCGAAGCTCTTCGATG has an ETS1 binding intensity of 905.
